The values that follow come from PubChem BioAssay (Tox21).

Inconclusive results are not listed. Calls of active or inactive are those of the source. Unless noted, the call rests on the fitted dose curve; in most records, active means well fitted curve in the direction sought with a large enough effect in the repeat runs; inconclusive means weak or mixed curves; inactive means no such curve, though single readings can be large; an effect the other way counts as inactive or inconclusive.

The target of test [1] is Aryl hydrocarbon receptor (Homo sapiens) (UniProt P35869). In words: qHTS assay to identify small molecule that activate the aryl hydrocarbon receptor (AhR) signaling pathway (AID 743085). Further: nearly all actives have a fitted effect of over 15% in size. Further: potency means the concentration at half of the fitted maximal effect.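 On activation: HG2L7.5c1 human HepG2 liver cells with stably integrated DRE-driven firefly reporter; series mostly up to about 70 µM.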 The essentials:
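Measured in HG2L7.5c1 cells: CellTiter-Fluor signal (30 min incubation, 37C) for viability, then luciferase luminescence (30 min, room temperature). Compound contact time was 24 h at 37C, following a 5 h pre-incubation.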
(qHTS replaces the single test concentration by a dilution series.)

Test [2] deals with Peroxisome proliferator-activated receptor gamma (Homo sapiens) (UniProt P37231). In words: qHTS assay to identify small molecule agonists of the peroxisome proliferator-activated receptor gamma (PPARg) signaling pathway (AID 743094; active means well fitted activation curve with a large enough effect in the signal ratio in the repeat runs, not every such curve was filed as active; the % refers to the signal ratio). The essentials: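 Agonist activity was taken from a beta-lactamase reporter (FRET substrate, 1 h at room temperature) in HEK293H cells carrying a PPARg UAS-bla construct. Compounds in DMSO were incubated 17 h at 37C after a 5 h cell pre-incubation.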
Sequence of Peroxisome proliferator-activated receptor gamma (Homo sapiens) (P37231 whole entry, looked up): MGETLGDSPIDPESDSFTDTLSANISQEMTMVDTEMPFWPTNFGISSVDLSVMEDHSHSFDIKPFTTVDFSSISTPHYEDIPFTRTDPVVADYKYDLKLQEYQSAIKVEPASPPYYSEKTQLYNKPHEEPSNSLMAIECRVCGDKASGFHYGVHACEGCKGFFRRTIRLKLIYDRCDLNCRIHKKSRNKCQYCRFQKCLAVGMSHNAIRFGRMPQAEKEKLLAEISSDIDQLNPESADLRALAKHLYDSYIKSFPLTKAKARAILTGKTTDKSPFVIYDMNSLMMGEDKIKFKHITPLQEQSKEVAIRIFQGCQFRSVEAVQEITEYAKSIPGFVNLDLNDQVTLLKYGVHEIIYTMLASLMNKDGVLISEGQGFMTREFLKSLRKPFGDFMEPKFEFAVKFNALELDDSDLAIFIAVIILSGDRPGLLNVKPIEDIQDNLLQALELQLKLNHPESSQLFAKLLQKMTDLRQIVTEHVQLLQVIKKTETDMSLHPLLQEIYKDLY

A short description of test [3]: qHTS assay to identify small molecule antagonists of the peroxisome proliferator-activated receptor gamma (PPARg) signaling pathway - cell viability counter screen (AID 743194). Further: nearly all actives have a fitted effect of over 55% in size. Further: potency means the concentration at half of the fitted maximal effect. The procedure, abridged: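 Viability was measured as CellTiter-Glo luminescence in GeneBLAzer PPARg UAS-bla HEK293H cells. These cells had been exposed 17 h at 37 C to compounds together with rosiglitazone at 50 nM final, with the beta-lactamase readout taken in the same wells.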

The nature of test [4]: qHTS assay for small molecule agonists of the antioxidant response element (ARE) signaling pathway - cell viability counter screen (AID 743203; calls by dose curve; further: nearly all actives have a fitted effect of over 55% in size; further: potency means the concentration at half of the fitted maximal effect). The essentials:
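Viability counter screen: CellTiter-Glo luminescence, read after 30 min at room temperature, in ARE-bla HepG2 wells. Compound exposure lasted 16 h at 37C/5% CO2, following a 5 h pre-incubation of the cells after plating.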

Test [5] can be described thus: qHTS assay for small molecule activators of the heat shock response signaling pathway - cell viability counter screen (AID 743209). Further: nearly all actives have a fitted effect of over 50% in size. Further: potency means the concentration at half of the fitted maximal effect. The procedure, abridged:
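Cytotoxicity counter screen run in the same wells as the heat-shock bla reporter assay: HeLa HSE-bla cells, 5 h compound exposure at 37 C, viability read by CellTiter-Glo luminescence.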

The nature of test [6]: qHTS assay for small molecule activators of the heat shock response signaling pathway (AID 743210; active means well fitted activation curve with a large enough effect in the signal ratio in the repeat runs, with a control signal flat, not every such curve was filed as active; the % refers to the signal ratio;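 further: HeLa cells with beta-lactamase reporter driven by heat shock elements; series mostly up to about 63 µM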). The procedure, abridged:
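Fluorescence from a cleaved B/G FRET substrate (2.5 h, room temp) reports HSE-driven beta-lactamase in HeLa cells treated 5 h at 37 C with DMSO-dissolved compounds.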

A short description of test [7]: qHTS assay to identify small molecule agonists of the peroxisome proliferator-activated receptor delta (PPARd) signaling pathway - cell viability counter screen (AID 743211). Further: nearly all actives have a fitted effect of over 55% in size. Further: potency means the concentration at half of the fitted maximal effect. The essentials: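 Following 5 h plating at 37 C and 5% CO2, PPARd UAS-bla HEK293H cells took up test compounds for 17 h. Viability was quantified by luminescence 30 min after CellTiter-Glo addition at room temperature.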

Test [8] can be described thus: qHTS assay to identify small molecule that activate the aryl hydrocarbon receptor (AhR) signaling pathway - cell viability counter screen (AID 743086). Further: nearly all actives have a fitted effect of over 45% in size. Further: potency means the concentration at half of the fitted maximal effect. The essentials:
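Cytotoxicity counter screen: CellTiter-Fluor signal (30 min, 37 C) in 4000 HepG2 cells/well carrying the DRE-luciferase reporter, following 24 h compound exposure at 37 C.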

A short description of test [9]: qHTS assay for small molecule agonists of the antioxidant response element (ARE) signaling pathway (AID 743202; active means well fitted activation curve with a large enough effect in the signal ratio in the repeat runs, not every such curve was filed as active; the % refers to the signal ratio; further: potency means the concentration at half of the fitted maximal effect). The procedure, abridged: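 Beta-lactamase reporter activity, read as fluorescence intensity, reflects ARE/Nrf2 pathway induction in HepG2 cells after 16 h compound exposure at 37 C; substrate loading was 2 h at room temperature.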
Test [10] concerns the target Peroxisome proliferator-activated receptor gamma (Homo sapiens) (UniProt P37231). Put plainly: qHTS assay to identify small molecule antagonists of the peroxisome proliferator-activated receptor gamma (PPARg) signaling pathway (AID 743191; calls by dose curve; further: nearly all actives have a fitted effect of over 30% in size; further: potency means the concentration at half of the fitted maximal effect). The procedure, abridged: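 Beta-lactamase reporter under UAS control in HEK293H PPARg-bla cells; compound treatment 17 h at 37C. Read-out: fluorescence intensity after 1 h room-temperature incubation with LiveBLAzer B/G FRET substrate.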

Sequence of Aryl hydrocarbon receptor (Homo sapiens) (P35869 whole entry, looked up): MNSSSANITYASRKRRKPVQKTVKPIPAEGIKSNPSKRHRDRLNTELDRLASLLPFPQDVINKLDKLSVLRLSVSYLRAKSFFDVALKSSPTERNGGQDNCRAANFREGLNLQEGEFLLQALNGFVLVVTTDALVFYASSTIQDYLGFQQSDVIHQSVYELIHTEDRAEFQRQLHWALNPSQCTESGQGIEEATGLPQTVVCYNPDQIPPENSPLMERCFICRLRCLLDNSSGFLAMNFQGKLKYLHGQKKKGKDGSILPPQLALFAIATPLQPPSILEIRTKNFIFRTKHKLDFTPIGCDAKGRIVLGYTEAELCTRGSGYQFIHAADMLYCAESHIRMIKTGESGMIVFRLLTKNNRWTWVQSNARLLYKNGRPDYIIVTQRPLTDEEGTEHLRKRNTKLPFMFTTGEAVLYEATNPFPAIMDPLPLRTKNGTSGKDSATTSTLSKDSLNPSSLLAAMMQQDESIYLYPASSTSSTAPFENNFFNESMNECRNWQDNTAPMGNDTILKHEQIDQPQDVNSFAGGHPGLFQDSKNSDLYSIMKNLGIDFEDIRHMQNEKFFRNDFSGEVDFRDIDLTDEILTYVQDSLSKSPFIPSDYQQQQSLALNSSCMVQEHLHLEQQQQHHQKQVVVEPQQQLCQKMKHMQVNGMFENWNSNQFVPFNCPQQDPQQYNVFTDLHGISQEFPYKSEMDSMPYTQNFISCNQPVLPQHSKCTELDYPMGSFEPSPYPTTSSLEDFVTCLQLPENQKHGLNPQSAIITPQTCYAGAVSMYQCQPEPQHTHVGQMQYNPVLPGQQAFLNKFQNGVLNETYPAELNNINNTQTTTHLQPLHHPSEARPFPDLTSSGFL

For the molecule `CN(C)[C@@H]1C(=O)C(C(N)=O)=C(O)[C@@]2(O)C(=O)C3=C(O)c4c(O)ccc(Cl)c4[C@@H](O)[C@H]3C[C@@H]12`, the Potency result in [1], in test [2], in test [3], in test [4], in [5] and in test [6] was “inactive” each time. Further, in test [7], the Potency result was “inactive”.

`CCN(CC)CCCC(C)Nc1c2ccc(Cl)cc2nc2ccc(OC)cc12` (centres undefined): the Potency in [1] is 9.44 µM (active); in [4], 7.5 µM (active); in [7] it was 11.9 µM (active). Besides, the Potency entry in test [8] and in test [5] was “inactive” throughout.

Turning to `O=C(Nc1cccc([N+](=O)[O-])c1)c1cc2ccccc2cc1O`, the values for the Potency in test [1], in [3] and in test [9] were 2.43 µM (active), 0.195 µM (active) and 1.72 µM (active), respectively. For the same molecule, the Potency entry in [2], in test [4] and in test [5] was “inactive” each time.

Consider `CCCN(CCC)C(=O)C(CCC(=O)OCCCN1CCN(CCOC(=O)Cc2c(C)n(C(=O)c3ccc(Cl)cc3)c3ccc(OC)cc23)CC1)NC(=O)c1ccccc1` (centres undefined), for which the figures for the Potency in test [1], in test [8] and in test [7] were 29.8 µM (active), 21.1 µM (active) and 23.7 µM (active), respectively. Also, the Potency entry in test [9] and in test [4] was “inactive” throughout.

As to `Oc1ccc2cc(SSc3ccc4cc(O)ccc4c3)ccc2c1`, the Potency entry in [1], in [2], in [4] and in test [5] was “inactive” throughout. The Potency in test [10] is 13.8 µM (active).

Regarding `C[C@H]1[C@H]2CC[C@H]3[C@@H]4CC=C5C[C@@H](N(C)C)CC[C@]5(C)[C@H]4CC[C@]23CN1C`, the Potency result in [1], in test [2], in test [10], in [9], in [4] and in test [5] was “inactive” in each case. Also, the Potency entry in test [6] and in test [7] was “inactive” throughout.

Consider `O=CC=C(c1ccccc1)c1ccccc1`, for which the Potency entry in [1], in test [8], in test [4] and in test [5] was “inactive” in each case. Moreover, in [9], the Potency is 43.6 µM (active).

In the case of `O=C1c2ccccc2Cc2ccccc21`, the Potency entry in test [1], in [2], in test [3], in [9], in test [4] and in [5] was “inactive” in each case. Moreover, the Potency entry in test [6] and in test [7] was “inactive” in each case.

Take `CN(C)C(=O)C1(N2CCCCC2)CCN(CC[C@@]2(c3ccc(Cl)c(Cl)c3)CN(C(=O)c3ccccc3)CCO2)CC1`: the Potency entry in test [1] was “inactive”. The Potency in test [8] is 20.3 µM (active); in [4], 20.3 µM (active); in [5], 51.3 µM (active); in test [7] it was 11.5 µM (active).

Turning to `C[n+]1ccn(Cc2ccccc2)c1`, the Potency entry in [1], in test [2], in [3], in test [4], in test [5] and in test [6] was “inactive” throughout. For the same molecule, the Potency result in test [7] was “inactive”.

`CN1CCN(CCC(=O)N2c3ccccc3Sc3ccc(C(F)(F)F)cc32)CC1`: the Potency result in test [1], in test [2], in test [5] and in [6] was “inactive” in each case. Also, the Potency in test [3] is 33.5 µM (active); in test [4], 29.8 µM (active); in [7] it was 11.9 µM (active).

With `NNC(=O)c1cccc(C(=O)NN)c1`, in test [1], the Potency was 27.3 µM (active). Further, the Potency result in test [2], in test [10], in [3], in test [9], in test [4] and in test [5] was “inactive” each time. Further, the Potency entry in test [6] and in [7] was “inactive” throughout.

Regarding `O=Cc1cc(O)ccc1Br`, the Potency result in [1], in [2] and in test [4] was “inactive” throughout.

As to `CCCCCCCCCCCC[N+](C)(C)CCCCCCCCCCCC`, in test [1], the Potency entry was “inactive”. Also, the Potency in test [8] is 48.6 µM (active); in [4] it was 24.3 µM (active); in [5] it was 43.6 µM (active); in [7], 17.4 µM (active).

Consider `C[C@@H](NCCCc1cccc(C(F)(F)F)c1)c1cccc2ccccc12`, for which the Potency result in test [1] is “inactive”. For the same molecule, the figures for the Potency in [8], in test [4] and in test [7] were 29.8 µM (active), 29.8 µM (active) and 11.9 µM (active), respectively.

`CCCC(=O)OC[C@@H](OC(=O)CCC)[C@@H](OC(=O)CCC)[C@H](Cn1c2nc(=O)[nH]c(=O)c-2nc2cc(C)c(C)cc21)OC(=O)CCC`: the Potency result in test [1], in [2], in test [3], in test [5] and in test [7] was “inactive” each time. Further, the Potency in test [4] is 26.6 µM (active).

For the molecule `C[C@]12CCC(=O)C=C1CC[C@@H]1[C@@H]2[C@@H](O)C[C@@]2(C)[C@H]1CC[C@]2(O)C(=O)COC(=O)CCC(=O)O`, the Potency entry in [1], in test [2], in test [3], in test [9], in test [4] and in test [5] was “inactive” in each case. Further, in test [7], the Potency result was “inactive”.

With `CCCCCCCCn1sc(Cl)c(Cl)c1=O`, the Potency entry in [1] and in [2] was “inactive” throughout. The Potency in test [10] was 49 µM (active); in test [3], 21.9 µM (active); in test [4], 4.33 µM (active); in test [7], 3.09 µM (active).

With `CCN(Cc1cccnc1)C(=O)c1cccc(Cl)c1[C@]1(C)C(=O)N(Cc2ccc(OC)cc2OC)c2ccc(Cl)cc21`, the Potency result in test [1] and in [5] was “inactive” throughout. The Potency in test [8] is 11.4 µM (active); in test [4] it was 5.09 µM (active); in test [7] it was 4.08 µM (active).

On to `Clc1ccc2nsnc2c1NC1=NCCN1`, for which the Potency result in [1], in test [2], in test [10], in test [3], in [4] and in [5] was “inactive” each time. The Potency result in test [6] and in test [7] was “inactive” in each case.

`COc1ccc(C(=O)/C(Br)=C\C(=O)O)cc1`: the Potency entry in test [1], in [8], in [5] and in test [7] was “inactive” each time.

Regarding `CCCCCCCCCCCCCC[P+](CCCC)(CCCC)CCCC` (tested in a mixture with another compound), the Potency result in test [1], in test [8] and in [7] was “inactive” in each case. The Potency is 19.4 µM (active) in test [4] and 11 µM (active) in test [5].

For `O=c1c(-c2ccccc2)c1-c1ccccc1`, the Potency entry in test [1], in [8], in [4] and in test [5] was “inactive” each time.
